Test: reversal of MRP1-mediated doxorubicin resistance, pilot screen, H69AR cells, doxorubicin co-treatment (AID 601)
Details: H69AR cells + 2 uM doxorubicin, CellTiter-Glo, 72 h; measured here: viability with 2 uM doxorubicin; at 10 µM; stronger effect = lower value

SMILES	viability
CCn1cnc2sc(C(=O)Nc3ccc4c(c3)OCO4)c(C)c2c1=O	83%
CC1CC(C)CN(CC(=O)Nc2ccc(S(N)(=O)=O)cc2)C1 (stereo not given)	82.8%
Cc1ccc(S(=O)(=O)N2CCN(C(=O)CSC3CCCC3)CC2)c(C)c1	88.8%
COc1ccc(C(=O)Nc2nc(C)c(C(=O)N(C)C)s2)cc1OC	84.3%
C=CCOC(=O)CC(NC(=O)c1ccccc1)c1ccccc1 (stereo not given)	85.3%
Cc1nc(Sc2cccn2C)c(C(F)(F)F)c(=O)[nH]1	83.1%
O=C(OCC(=O)c1ccccc1Br)c1ccccn1	81.7%
CCCCSc1nnc([C@H](C)NC(=O)OC(C)(C)C)o1	101%
CCOc1ccccc1C1N(c2ccc(F)cc2)C(=O)C2CCCN21 (stereo not given)	79.8%
CCOc1ncccc1C(=O)Nc1ccc(Cl)cc1	83.2%
O=C(CSc1nc(N2CCCCC2)nc(N2CCCCC2)n1)Nc1nccs1	72.5%
O=C(Nc1ncnc2sc3c(c12)CCC3)c1ccco1	83%
CCc1nnc(SCc2cn3c(C)cc(C)nc3n2)n1N	92.2%
O=C(c1ccco1)N1CCN(c2nc(C(F)(F)F)nc3c2nnn3Cc2ccccc2)CC1	75.8%
O=C(CSc1nnc(-c2ccccc2)o1)NC1CCCCC1	83.9%
Cn1c(Cl)cnc1C1CC(=O)c2cc(Cl)ccc2O1 (stereo not given)	2.04%
C1COC(NC(C2CC2)C2CC2)=N1	79.6%
COc1ccc(C2/C(=C(/O)c3ccccc3)C(=O)C(=O)N2c2ncccn2)cc1OC (stereo not given)	99.1%
CC(=O)SCC(=O)N=c1sc2cc(F)ccc2n1C	96.1%
O=c1c2ccccc2[nH]c(=S)n1CCN1CCC(=C(c2ccc(F)cc2)c2ccc(F)cc2)CC1	83.6%
